Drawing on the supplement of paper PMC13380429, this text covers morphology score and SARS-CoV-2 infection rate for 31 compounds.

The subject of assay [1] is Vero E6 infected with SARS-CoV-2. Description: morphology score (similarity to uninfected cells); higher = more like uninfected cells. To be noted: 24 h.
Assay [2] shares this test system. Description: SARS-CoV-2 infection rate relative to infected DMSO; higher = more infection, active = 60 or less. To be noted: 24 h.

With `O=C(OCCO)c1ccccc1O` [2-hydroxyethyl-salicylate] (10 µM), in assay [1], the morphology score is -0.198. Moreover, the SARS-CoV-2 infection rate in assay [2] is 108% (inactive).
In assay [1], `CC(=O)O[C@]1(C(C)=O)CC[C@H]2[C@@H]3C=C(Cl)C4=CC(=O)CC[C@]4(C)[C@H]3CC[C@@]21C` [chlormadinone-acetate] (10 µM) came in with a morphology score of 0.106. The SARS-CoV-2 infection rate in assay [2] is 106% (inactive).
For `CCCCCCc1ccc(O)cc1O` [hexylresorcinol] (10 µM) the same measures were 0.199 and 88% (inactive).
In assay [1], `O=C(O)c1ccc2c(c1)nc(Nc1cccc(Cl)c1)c1ccncc12` (10 µM) yielded a morphology score of 0.237. In assay [2], the SARS-CoV-2 infection rate was 103% (inactive).
`CN1CCC(=C2c3ccccc3CCc3sccc32)CC1` [pizotifen] (10 µM) displayed a morphology score in assay [1] of 0.285. Also, in assay [2], the SARS-CoV-2 infection rate was 94.5% (inactive).
In assay [1], `NC(=S)N/N=C/c1coc2ccccc2c1=O.[Cl][Cu][Cl]` (10 µM) registered a morphology score of -0.124. Further, in assay [2], the SARS-CoV-2 infection rate was 110% (inactive).
Taken in the same sequence, the figures for `CC(C)CCNC(=O)[C@H](CC(C)C)NC(=O)[C@H]1O[C@@H]1C(=O)O` [loxistatin-acid] (10 µM) were 0.296 and 88% (inactive).
In assay [1], `C[N+](C)(C)NCCC(=O)O` [meldonium] (10 µM) came in with a morphology score of 0.253. Besides, the SARS-CoV-2 infection rate in assay [2] was 88.5% (inactive).
Taken in the same sequence, the figures for `CC1Cc2ccccc2N1NC(=O)c1ccc(Cl)c(S(N)(=O)=O)c1` (configuration not stated) [indapamide] (10 µM) were 0.0243 and 112% (inactive).
The compound `CCN1C(=O)NC(c2ccccc2)C1=O` (configuration not stated) [ethotoin] (10 µM) returned a morphology score in assay [1] of 0.221. Also, in assay [2], the SARS-CoV-2 infection rate was 97% (inactive).
For `CN1CCN(CCOc2cc(OC3CCOCC3)c3c(Nc4c(Cl)ccc5c4OCO5)ncnc3c2)CC1` [saracatinib] (10 µM) the same measures were -0.132 and 110% (inactive).
Consider `COc1ncc2cc(C(=O)Nc3cc(C(=O)NCc4cccc(Cl)c4)ccc3Cl)c(=O)[nH]c2n1` (10 µM), for which the morphology score in assay [1] is -0.0693. The SARS-CoV-2 infection rate in assay [2] is 110% (inactive).
In assay [1], `CC(C)[C@]12O[C@H]1[C@@H]1O[C@]13[C@]1(O[C@H]1C[C@H]1C4=C(CC[C@@]13C)C(=O)OC4)[C@@H]2O` [triptolide] (10 µM) yielded a morphology score of 0.381. The SARS-CoV-2 infection rate in assay [2] was 89% (inactive).
The compound `CC1CCN(CCCC(=O)c2ccc(F)cc2)CC1` [melperone] (10 µM) gave a morphology score in assay [1] of 0.389. The SARS-CoV-2 infection rate in assay [2] is 80.5% (inactive).
For `COc1ccc(-c2cc3c(C)nc(N)nc3n([C@H]3CC[C@H](OCCO)CC3)c2=O)cn1` (0.833333 µM) the same measures were 0.0503 and 102% (inactive).
For `CCc1cc2c(cc1N1CCC(N3CCOCC3)CC1)C(C)(C)c1[nH]c3cc(C#N)ccc3c1C2=O` [alectinib] (10 µM) the same measures were 0.135 and 106% (inactive).
`O=C(NC1CCNCC1)[C@@H]1CC[C@@H]2CN1C(=O)N2OS(=O)(=O)O` [relebactam] (10 µM) gave a morphology score in assay [1] of 0.0111. The SARS-CoV-2 infection rate in assay [2] was 110% (inactive).
Taken in the same sequence, the figures for `Cc1[nH]c(/C=C2\C(=O)Nc3ccc(F)cc32)c(C)c1C(=O)NCCN1CCCC1` [toceranib] (0.833333 µM) were -0.0721 and 26% (active).
On to `O/N=C/c1cc[n+](COC[n+]2ccc(/C=N/O)cc2)cc1` [obidoxime] (10 µM), for which, in assay [1], the morphology score was -0.0437. In assay [2], the SARS-CoV-2 infection rate was 108% (inactive).
Taken in the same sequence, the figures for `CCN[C@H]1C[C@H](C)S(=O)(=O)c2sc(S(N)(=O)=O)cc21` [dorzolamide] (10 µM) were 0.0923 and 100% (inactive).
For `CC(C)(C)c1ccc(S(=O)(=O)/C=C/C#N)cc1` (0.833333 µM) the same measures were 0.173 and 89.5% (inactive).
Taken in the same sequence, the figures for `CN(C)[C@@H]1C(O)=C(C(N)=O)C(=O)[C@@]2(O)C(O)=C3C(=O)c4c(O)cccc4[C@@](C)(O)[C@H]3C[C@@H]12` [tetracycline] (10 µM) were 0.157 and 100% (inactive).
In turn, `O=C1c2cc(Cl)ccc2OC2CCON12` (configuration not stated) [seclazone] (10 µM) registered a morphology score in assay [1] of 0.0763. Moreover, the SARS-CoV-2 infection rate in assay [2] was 102% (inactive).
For `O=C(COc1cccc2c(=O)[nH]ccc12)c1ccccc1` (10 µM) the same measures were 0.0752 and 87% (inactive).
Taken in the same sequence, the figures for `CC(/C=C1\SC(=S)N(CC(=O)O)C1=O)=C\c1ccccc1` [epalrestat] (10 µM) were 0.192 and 106% (inactive).
Taken in the same sequence, the figures for `OC(c1ccc(-c2ccc(CN3CCN(Cc4ccncc4)CC3)cc2)c(F)c1)(C(F)(F)F)C(F)(F)F` (10 µM) were -0.228 and 104% (inactive).
In assay [1], `CCCCOc1ccc(CC(=O)NO)cc1` [bufexamac] (10 µM) registered a morphology score of 0.234. The SARS-CoV-2 infection rate in assay [2] is 94% (inactive).
In the case of `COc1ccc2c(c1)C=C1Cn3c-2c(C2CCCCC2)c2ccc(cc23)C(=O)NS(=O)(=O)N(C)CCOCCN(C)C1=O` (10 µM), the morphology score in assay [1] was found to be 0.153. Further, the SARS-CoV-2 infection rate in assay [2] is 97.5% (inactive).
For `CC(C)CCC[C@@H](C)[C@H]1CC[C@H]2[C@@H]3CC=C4C[C@@H](O)CC[C@]4(C)[C@H]3CC[C@]12C` [cholesterol] (10 µM) the same measures were 0.178 and 98% (inactive).
For `CC(C)[C@@H]1CC[C@@H](C)C[C@H]1O` [levomenthol] (10 µM) the same measures were -0.181 and 108% (inactive).
Taken in the same sequence, the figures for `C#CCN1C(C)=C(C(=O)OC)C(c2cccc([N+](=O)[O-])c2)C(C(=O)OCC)=C1C` (configuration not stated) (10 µM) were 0.0591 and 87.5% (inactive).
